This is part of a sample that, as a whole, favours compounds with a hit. Of some 83,000 tested, about 20% had one in any assay.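 Cell lines were cultured in 96-well plates, exposed to a single compound concentration, and assessed for percent growth 48 hours later.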 Active and inactive are the calls of the source. The calls were made as follows: active = growth percent below 10; inactive = the rest.
How the values were obtained:
Experiment in all cases: NCI-60 one-dose screen, 48 h (100 = growth as untreated, 0 = no growth, -100 = all killed)
Conditions in all cases: 10 µM unless noted
[1] = system: DU-145 prostate
[2] = system: K-562 leukemia
[3] = system: MALME-3M melanoma
[4] = system: MDA-MB-231 breast
[5] = system: RXF 393 renal
[6] = system: SF-268 CNS
[7] = system: SF-295 CNS
[8] = system: UACC-257 melanoma
[9] = system: M14 melanoma
[10] = system: HCT-15 colon
[11] = system: HT29 colon
[12] = system: SNB-75 CNS
[13] = system: SNB-19 CNS
[14] = system: U251 CNS
[15] = system: PC-3 prostate
[16] = system: SK-MEL-5 melanoma
[17] = system: UACC-62 melanoma
[18] = system: SK-MEL-28 melanoma
[19] = system: LOX IMVI melanoma

Measured: growth

COC(=O)C12C3C(=O)N(c4ccc(OC)cc4)C(=O)C3C(c3cn(-c4ccccc4)nc3C)N1[C@H](c1cn(-c3ccccc3)nc1C)[C@@H]1C(=O)N(c3ccc(OC)cc3)C(=O)[C@@H]12 (stereo partly drawn)
inactive: [1] 109% | [2] 92.3% | [3] 108% | [4] 108% | [5] 102% | [6] 104% | [7] 91.8% | [8] 98% | [9] 105% | [10] 101% | [11] 103% | [12] 89.9% | [13] 91.1% | [14] 93.9% | [15] 87% | [16] 99.7% | [17] 96.8% | [18] 105%

Cc1ccn2c(-c3csc(Nc4cccc(O)c4)n3)c(C)nc2c1
active: [2] 2.56% | [4] -1.81% | [5] 0.213% | [12] -2.73% | [16] -42.9%
inactive: [1] 17.7% | [3] 65.4% | [6] 39.5% | [7] 16.3% | [8] 77.2% | [9] 16% | [10] 17.1% | [11] 61.7% | [13] 49.2% | [14] 28.6% | [15] 26.6% | [17] 21.5% | [18] 37.7%

O=C(Nc1ccc(Nc2cc(Nc3ccccc3)ncn2)cc1)Nc1cc(C(F)(F)F)ccc1F
inactive: [1] 65.7% | [2] 56.1% | [3] 85.9% | [4] 56.9% | [5] 61.2% | [6] 94.6% | [7] 84.2% | [8] 73.6% | [9] 57.4% | [10] 70.9% | [11] 58.4% | [12] 57.1% | [13] 87.4% | [14] 64.2% | [15] 55.8% | [16] 82% | [17] 65.8% | [19] 63.6% | [18] 71.9%

CNCCCn1c2c(c3ccc([N+](=O)[O-])cc3c1=O)C(=O)c1cc(OC)cnc1-2
active: [1] 0.657% | [2] -28.9% | [3] -69.2% | [4] -51.9% | [5] -90.5% | [6] 0.163% | [7] -13.2% | [8] -23.1% | [9] -13.1% | [10] -27.5% | [11] -19.2% | [12] -26.5% | [13] 2.67% | [14] -61.1% | [15] 2.02% | [16] -98.8% | [17] -77.1% | [19] -89% | [18] -67%

COc1ccc(N(Cc2cc(OC)c(OC)c(OC)c2)C2OC(=O)c3ccccc32)cc1 (stereo not drawn)
active: [5] -31.7% | [11] 5.34% | [12] -6.32%
inactive: [1] 25.5% | [2] 17.7% | [3] 31.3% | [4] 41.1% | [6] 44% | [7] 16.3% | [8] 70.8% | [9] 25.7% | [10] 36.1% | [13] 53.3% | [14] 19.4% | [15] 25.2% | [16] 18.2% | [17] 44.2% | [19] 46.2% | [18] 55.5%

C[C@]12C[C@@H](c3ccoc3)OC(=O)[C@@H]1CC[C@]1(C)[C@@H]2CC[C@@H](O)[C@]1(C)O
inactive: [1] 73% | [2] 39.8% | [3] 81.6% | [4] 74.6% | [5] 102% | [6] 106% | [7] 51.7% | [8] 83% | [9] 82.4% | [10] 85.4% | [11] 68.3% | [12] 62.3% | [13] 76.5% | [14] 66.5% | [15] 60.5% | [16] 76.2% | [17] 76.1% | [19] 70.5% | [18] 94.1%

CCOC(=O)c1c2c(n3ccc(NC(=O)CCN4CCOCC4)cc13)C(=O)c1ncccc1C2=O
inactive: [1] 45.8% | [2] 19.8% | [3] 42.6% | [4] 26% | [5] 63% | [6] 39% | [7] 49.3% | [8] 32% | [9] 24.6% | [10] 33.9% | [11] 32.7% | [12] 52.7% | [13] 54.6% | [14] 41.5% | [15] 51% | [16] 42.3% | [17] 27.7% | [19] 15% | [18] 77.8%

COc1ccc(C2CC(=O)Nc3c2c(C)nn3-c2nc3ccccc3[nH]2)cc1 (stereo not drawn)
active: [2] -33.9%
inactive: [1] 89.1% | [3] 28.8% | [4] 109% | [5] 101% | [6] 47.9% | [7] 85.9% | [8] 111% | [9] 84.5% | [10] 99.6% | [11] 103% | [12] 103% | [13] 113% | [14] 103% | [15] 38.7% | [16] 95.5% | [17] 104% | [18] 105%

COc1cc(C2CC(=O)Nc3c2cnn3Cc2ccco2)cc2c1OCCO2 (stereo not drawn)
inactive: [1] 104% | [2] 29.6% | [3] 102% | [4] 101% | [5] 62.4% | [6] 82.5% | [7] 62% | [8] 82.2% | [9] 70.5% | [10] 64.9% | [11] 88.8% | [12] 77.5% | [13] 97.9% | [14] 84.6% | [15] 97.6% | [16] 75.5% | [17] 75.8% | [18] 75.7%

Cc1cc(OCc2ccc(C(F)(F)F)cc2)c2c(c1)C(=O)C=C(NCCN1CCCC1)C2=O
inactive: [1] 76.2% | [4] 74.7% | [5] 53.6% | [6] 69% | [7] 64.1% | [10] 31.2% | [12] 76.4% | [13] 79.8% | [14] 22.3% | [15] 66% | [17] 86.8%
active: [2] -8.28% | [3] -45.4% | [8] -92.4% | [9] -84.9% | [11] 9.81% | [16] -35.7% | [19] -52.9% | [18] -84.1%

CCCCCCCCCCCCCC(=O)C(C)N (stereo not drawn)
inactive: [3] 77.8% | [5] 28% | [6] 37.7% | [7] 56.3% | [8] 91.6% | [9] 63.7% | [11] 13.8% | [12] 34.1% | [13] 77.5% | [14] 18.2% | [16] 90.3% | [18] 73.9%
active: [1] 7.93% | [2] -44.3% | [4] -54.1% | [10] 3.51% | [15] 3.08% | [17] -71.1% | [19] -79.6%

NC(=S)N/N=C/c1ccc(OCc2ccccc2)cc1
inactive: [1] 85.3% | [2] 43.7% | [3] 56.2% | [4] 69.9% | [5] 52.4% | [6] 80.9% | [7] 96% | [8] 60.7% | [9] 71.6% | [10] 47.8% | [11] 47.7% | [12] 67.8% | [13] 73.1% | [14] 71.8% | [15] 64.2% | [16] 86.4% | [17] 61.8% | [19] 82.1% | [18] 80%

COc1ccc(C(=O)c2sc3nc(-c4ccccc4OC)ccc3c2N)cc1OC
active: [16] 8.53%
inactive: [1] 70.1% | [2] 25.1% | [3] 90.6% | [4] 64% | [5] 55.8% | [6] 64.7% | [7] 47.9% | [8] 86.6% | [9] 50% | [10] 58.5% | [11] 56.2% | [12] 73.2% | [13] 78.2% | [14] 63.2% | [15] 30.9% | [17] 67.8% | [18] 88.8%

CCOC(=O)c1c2c(n3ccc(NC(=O)CCN4CCCCC4)cc13)C(=O)c1ncccc1C2=O
inactive: [5] 41.4% | [6] 36.6% | [7] 35.3% | [8] 21.2% | [12] 23.9% | [15] 47.3%
active: [1] -93.9% | [2] -48.2% | [3] -71.7% | [4] -72.9% | [9] -77.9% | [10] -62.9% | [11] -61.5% | [13] -42.7% | [14] -86.3% | [16] -83.6% | [17] -50.6% | [19] -63.9% | [18] -64.7%

N#Cc1c2c(nc3n[nH]c(N)c13)CCCC2
inactive: [1] 121% | [2] 97.7% | [3] 115% | [4] 106% | [5] 92.9% | [6] 101% | [7] 101% | [8] 101% | [9] 104% | [10] 105% | [11] 104% | [12] 85.6% | [13] 112% | [14] 99.3% | [15] 109% | [16] 118% | [17] 101% | [19] 102% | [18] 122%

COc1cc(/C=N/N(C)C)ccc1O
inactive: [1] 110% | [2] 101% | [3] 105% | [4] 93.1% | [5] 105% | [6] 101% | [7] 104% | [8] 89.1% | [9] 108% | [10] 105% | [11] 93.8% | [12] 103% | [13] 99% | [14] 81.8% | [15] 90% | [16] 99.5% | [17] 90.1% | [19] 108% | [18] 114%

Nc1nc2c(c3ncccc13)C(c1cccc(Br)c1)Cc1ncccc1-2 (stereo not drawn)
active: [5] -7.52% | [7] 7.75% | [11] 0.652%
inactive: [1] 19.8% | [2] 10.3% | [3] 58.4% | [4] 20.4% | [6] 56.4% | [8] 37.9% | [9] 11.2% | [10] 17.6% | [12] 30.1% | [13] 31.6% | [14] 11.3% | [15] 25.6% | [16] 31.8% | [17] 27.4% | [19] 38.9% | [18] 55.1%
